High-throughput results (PubChem BioAssay)
Rows were chosen to be rich in hits. Some 4% of all compounds tested hit in one or more screens of this group.
CF NFkB block – blocks PAF-induced NF-kB reporter in cystic fibrosis cells; KKLEB NF-kB-GFP reporter, GFP fluorescence overnight; inhibition, % at 5 µM; 360,000 compounds, 0.86% hits; AID 588850;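 active = at least 50% inhibition at 5 µM, scaled per plate between neutral and stimulator controls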;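 note: PAF is a Pseudomonas aeruginosa culture filtrate used as stimulus; plate controls were PAF-stimulated DMSO wells for no effect and unstimulated DMSO wells for full effect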
TROY signal inh – blocks TROY-dependent signaling in reporter cells. Q293 LMP1-TROYcd NF-kB luciferase reporter, 4 h. inhibition, % at 10 µM. 360,000 compounds, 0.98% hits;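 active = compounds whose plate-normalised and pattern-corrected inhibition of the luciferase reporter signal at the single screening dose is 50% or more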
TWEAK-Fn14 inh – TWEAK-Fn14 signaling inhibition; TWEAK-stimulated Fn14 reporter cells, luciferase luminescence, 8 h; inhibition, % at 10 µM; 360,000 compounds, 2% hits; in the data active = inhibition above about 50%
HIF-2a block – blocks HIF-2a reporter activity; 786-0 RCC cells HIF-2a reporter, luciferase luminescence, overnight; inhibition, % at 18.8 µM; 360,000 compounds, 0.72% hits; AID 624352;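 active = inhibition of the luminescence signal of 40% or more relative to plate controls, in a single-dose primary screen at 18.75 µM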
KKLEB cytotox – CF airway cell cytotoxicity counter-screen | KKLEB CF airway cells viability, ATPlite luminescence, overnight; stronger effect = lower value; cells stimulated with P. aeruginosa culture filtrate | activity change (cytotoxicity), % at 5 µM | 360,000 compounds, 0.36% hits;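 active = corrected activity change at or below -50% at 5 µM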
Peg3 promoter – inhibitors of Peg3 promoter; HeLa PEG-Prom luciferase reporter, luminescence, overnight; inhibition, % at 20 µM; 360,000 compounds, 1.7% hits; AID 588405;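 active = inhibition of at least 50% at 20 µM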
Starred values were filed as active, the others as inactive; · = no result given.

SMILES	CF NFkB block	TROY signal inh	TWEAK-Fn14 inh	HIF-2a block	KKLEB cytotox	Peg3 promoter
Cc1cc(C)cc(-n2ncc3c2CCCC3NC(=O)c2cc(C)n(C)n2)c1 (centres undefined)	-3.9	-1.8	-13.3	-60.7	-19.3	-39.2
COc1ccc(C(CCNCc2ccc(N(C)C)cc2)c2ccccc2)cc1 (centres undefined)	6.2	14.7	-4.4	19.5	2.5	106.7*
C[C@H]1C[C@@H]2[C@H]([C@@H](O)C[C@@]3(C)[C@H]2CC[C@]3(O)C(=O)CO)[C@@]2(C)C=CC(=O)C=C12	74.0*	15.9	-6.1	16.9	19.7	-8.6
Cc1ccccc1CN(C)C1CCN(C)CC1	-7.0	22.0	110.0*	22.6	-2.7	5.6
Cc1c(Cl)ccc2c(C(=O)NCCCn3nccc3C)cc(-c3ccccn3)nc12	-37.7	-4.9	10.4	-2.5	18.0	12.7
CCOc1cc(N2CCOCC2)c(OCC)cc1NC(=O)Cc1cccc2ccccc12	-4.8	-3.2	6.1	20.4	9.3	17.6
Cn1c(=NC(=O)c2ccco2)sc2ccccc21	-9.1	-2.6	19.5	-184.3	-6.4	-166.9
FC(F)Sc1ccc(NC(=S)NCc2ccccc2)cc1	-6.3	37.5	19.3	-113.6	-3.8	-47.4
CC(C)=C1C2CCC1C1C(=O)N(NC(=O)COc3ccc(C(C)(C)C)cc3)C(=O)C21 (centres undefined)	7.0	-6.5	-18.6	12.8	-2.9	54.5*
O=C(NC(=S)N1CCCc2ccccc21)c1ccco1	-10.1	52.6*	51.9*	-71.7	1.3	-28.1
COC(=O)c1cc(OC)c(OC)cc1N=CC1=C(O)CC(C)(C)CC1=O	1.6	-9.1	56.0*	-0.5	5.9	-8.7
O=C(O)c1cccc(N2C(=O)/C(=C/c3ccc([N+](=O)[O-])cc3)C=C2c2ccccc2)c1	4.0	-12.5	51.8*	56.6*	4.2	53.2*
COc1ccc(CC(=O)Nc2sc3c(c2C(N)=O)CCCC3)cc1	7.5	-28.5	-1.1	-15.6	0.9	-4.2
COc1ccccc1Oc1nc(C)c(C(C)=O)cc1C#N	3.7	-5.5	-27.3	9.0	-3.0	8.3
Cc1ccc(OCCN2CCN(c3ncnc4sc(C)c(C)c34)CC2)cc1	2.5	38.6	50.4*	11.2	-16.7	18.8
CCOC(=S)SCC(=O)Nc1nc(-c2ccc(Br)cc2)cs1	66.3*	7.6	-44.0	-260.2	-40.1	-5.4
COc1ccc(C(C(=O)NC2CCCC2)N(C(=O)c2snc(C(N)=O)c2N)c2ccccc2OC)cc1OC (centres undefined)	-24.4	3.9	53.5*	8.8	4.1	-7.4
COc1ccc(NC(=O)c2cc3ccccn3n2)cc1	-29.1	-4.8	62.5*	-93.7	-2.6	-155.3
CC(=O)c1cccc(Nc2ccc(Br)cc2)c1	9.0	-43.5	-31.1	-293.9	2.0	-353.8
Cn1c(SCC(=O)Nc2ccc(N3CCOCC3)cc2)nnc1C1CC1	-2.3	-17.0	-1.9	-2.5	8.0	3.8
COC(=O)C1C(O)=CC(=O)CC1C (centres undefined)	-7.5	-7.2	0.9	9.3	9.2	6.8
O=C(O)c1cc2c([nH]c1=O)CCCC2	3.8	-5.2	-12.8	15.9	-3.4	5.2
c1csc(-c2ccc(N3CCOCC3)nn2)c1	-13.9	25.3	-12.9	-71.0	-6.4	-58.2
COC(=O)c1ccc(NC(=O)Nc2ccc([N+](=O)[O-])cc2)cc1	16.6	50.1*	20.2	7.8	-1.6	15.3
N#C/C(=C/c1ccc(N2CCCCCC2)o1)c1ccc(Cl)cc1	70.6*	-9.1	1.0	45.1*	-40.0	97.4*
SMILES	CF NFkB block	TROY signal inh	TWEAK-Fn14 inh	HIF-2a block	KKLEB cytotox	Peg3 promoter
COc1nc(N)nc2c1ncn2C1OC(CO)CC1O (centres undefined)	-23.6	9.0	20.7	-3.5	6.7	0.5
Cc1nc2[nH]c(=S)[nH]c2cc1Br	-1.7	11.6	1.1	13.3	4.1	9.2
O=C(Nc1nc2c(F)cc(F)cc2s1)c1ccccn1	-28.4	35.7	41.8	-143.5	-20.8	75.3*
COc1ccc(/C=C2/SC(=S)N(CCCC(=O)N3CCN(C)CC3)C2=O)cc1	4.2	8.8	13.8	69.3*	2.9	5.2
CC(NCC(O)COc1ccc(Br)cc1)c1ccccc1 (centres undefined)	-3.3	1.4	-0.2	7.3	-5.7	-16.2
CC1CCN(CCCn2c(=S)[nH]c3ccc(N4CCOCC4)cc3c2=O)CC1	8.5	7.9	-16.3	12.6	-67.1*	3.6
Cc1nc2nc(C)c(CCC(=O)NC3CCCCC3)c(C)n2n1	-1.1	-11.1	-11.7	18.8	8.1	5.4
O=C(Cn1c(COc2ccccc2)nc2ccccc21)Nc1cc(Cl)ccc1Cl	41.3	-19.8	-17.7	8.4	-46.2	54.1*
C=C1C(=O)OC2C1CCC(C)C1C=CC(=O)C12C (centres undefined)	14.8	2.1	48.0	27.6	5.8	48.2
Cc1ccc(C(C#N)c2ccc3c(C(F)(F)F)cc(C(F)(F)F)nc3n2)cc1 (centres undefined)	27.4	45.0	50.3*	6.8	-11.0	28.1
Oc1ccc(C2C[C@H]3CC[C@@H]2C3)cc1O (some centres undefined)	18.1	-5.6	38.8	54.9*	-12.0	-41.4
CC(C)[C@@H]1CC[C@@H](C)C[C@H]1OC(=O)C[n+]1cc(-c2ccc(Cl)cc2)n2c1CCCCC2	47.7	49.5	63.9*	-15.2	-44.3	49.7
COC(=O)c1c(CSc2cccc(C)c2)noc1C(=O)NCc1ccco1	4.3	-6.6	-1.4	3.4	-9.3	-56.6
CC(C)CN(C(=O)CSc1nnc2ccccn12)C1CCS(=O)(=O)C1 (centres undefined)	13.6	-2.1	3.9	6.6	13.7	3.8
CCOC(=O)C1CCCCN1Cc1ccc(F)c(Br)c1 (centres undefined)	-2.0	3.6	-0.9	19.2	-6.1	7.6
CC(C)(C)C(=O)OCc1nc(-c2ccc(C(F)(F)F)cc2)cs1	-5.3	73.3*	-23.7	-61.5	10.2	-51.8
CCN(CC)S(=O)(=O)c1ccc(Cl)c(NC(=O)COC(=O)c2ccc(O)cc2)c1	10.2	41.1	14.8	14.2	3.0	21.6
Cc1nc(NC(=O)c2ccco2)sc1-c1csc(Nc2ccc(Cl)cc2Cl)n1	22.5	-39.1	1.6	-41.2	-6.7	-3.2
N#CC(C#N)=C(Nc1ccc(F)cc1)SCc1cccc(F)c1	42.1	53.1*	49.0	-15.7	-34.7	23.4
C=CCn1c(O)c(C2=c3ccccc3=NC2=O)c2ccccc21	28.8	32.8	29.5	45.2*	-9.9	48.9
CC1CC(C)CN(c2ncnc3c2cnn3-c2ccc(Cl)cc2)C1 (centres undefined)	-2.5	78.1*	76.7*	-119.7	18.4	-289.3
